Results filed as inconclusive are left out. Activity calls are given as the source filed them. Calls follow the shape of the dose curve; as a rule, active = well fitted curve in the direction sought with a large enough effect in the repeat runs; inconclusive = weak or mixed curves; inactive = no such curve, though single readings can be large; an effect the other way counts as inactive or inconclusive.
Legend:
[1] = A CellTox Green Cytotoxicity Assay to monitor cytotoxicity in HEK293 cells - 40 hour (AID 1224871); also: nearly all actives have a fitted effect of over 45% in size
Summary of the method: (§1)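 Fluorescence intensity, read at 0, 8, 16, 24, 32 and 40 h of compound treatment, reflected dye binding to DNA of dead HEK293 cells; compounds (23 nL, DMSO) were added 5 h after plating cells with reagent.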

[2] = qHTS RealTime-Glo MT Cell Viability Assay in HEK293 cells - 16 hour (AID 1224872); also: top concentration of the series differs between compounds; nearly all actives have a fitted effect of over 50% in size
Summary of the method: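 Homogeneous bioluminescent viability format in HEK293 cells (600 cells/well). Following 5 h at 37 C/5% CO2, 23 nL compound was pintooled; the signal was measured repeatedly during 40 h incubation.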

[3] = qHTS RealTime-Glo MT Cell Viability Assay in HepG2 cells - 8 hour (AID 1224873); also: nearly all actives have a fitted effect of over 55% in size
Summary of the method: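 HepG2 cells (600/well) mixed with RealTime-Glo MT reagent, settled 5 h at 37 C/5% CO2 before compound addition. Nonlytic NanoLuc luminescence from viable-cell prosubstrate reduction read repeatedly during 40 h treatment at 37 C.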

[4] = qHTS RealTime-Glo MT Cell Viability Assay in HEK293 cells - 40 hour (AID 1224874); conditions: RealTime-Glo luminescence; max response: active compounds read low; also: nearly all actives have a fitted effect of over 50% in size
Summary of the method: (§2)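 Viable HEK293 cells reduce a cell-permeant prosubstrate; the product diffuses out and is consumed by NanoLuc in the medium to give light. Compounds went in after a 5 h incubation and plates were read over the treatment course.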

[5] = A CellTox Green Cytotoxicity Assay to monitor cytotoxicity in HEK293 cells - 24 hour (AID 1224875); also: series mostly up to about 77 µM; nearly all actives have a fitted effect of over 45% in size
Summary of the method: as §1

[6] = A CellTox Green Cytotoxicity Assay to monitor cytotoxicity in HepG2 cells - 16 hour (AID 1224876); also: nearly all actives have a fitted effect of over 45% in size
Summary of the method: (§3)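 Using 1536-well format, dye-containing HepG2 suspension was seeded, allowed 5 h at 37 C/5% CO2, dosed by pintool with compounds, positive and negative controls, and imaged for fluorescence across 40 h.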

[7] = qHTS RealTime-Glo MT Cell Viability Assay in HepG2 cells - 32 hour (AID 1224877); also: nearly all actives have a fitted effect of over 55% in size
Summary of the method: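 Cell number in HepG2 cultures estimated from NanoLuc luminescence generated by metabolic reduction of a prosubstrate by living cells. The homogeneous, nonlytic format allowed repeated reads at 0, 8, 16, 24, 32 and 40 h of compound exposure.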

[8] = A CellTox Green Cytotoxicity Assay to monitor cytotoxicity in HepG2 cells - 24 hour (AID 1224878); also: nearly all actives have a fitted effect of over 45% in size
Summary of the method: as §3

[9] = A CellTox Green Cytotoxicity Assay to monitor cytotoxicity in HepG2 cells - 40 hour (AID 1224879); also: nearly all actives have a fitted effect of over 40% in size
Summary of the method: as §3

[10] = qHTS RealTime-Glo MT Cell Viability Assay in HEK293 cells - 0 hour (AID 1224880)
Summary of the method: as §2
% is scaled to controls: 0 for no effect and ±100 for the full control effect.

COCCOC[C@H](CC1(C(=O)NC2CCC(C(=O)O)CC2)CCCC1)C(=O)Oc1ccc2c(c1)CCC2 (stereo not given in full)
inactive: Potency [1] | Potency [2] | outcome [3] | max response [4] 5.36% | outcome [5] | outcome [6] | Potency [7] | outcome [8] | Potency [9] | Potency [10]

C[N+]1(C)CCCC(OC(=O)C(O)(c2ccccc2)c2ccccc2)C1 (stereo not given)
inactive: Potency [1] | Potency [2] | outcome [3] | max response [4] -4.47% | outcome [5] | outcome [6] | Potency [7] | outcome [8] | Potency [9] | Potency [10]

C=C(C)C(=O)OCC1CCCO1 (stereo not given)
inactive: Potency [1] | Potency [2] | outcome [3] | max response [4] 7.57% | outcome [5] | outcome [6] | Potency [7] | outcome [8] | Potency [9] | Potency [10]

O=[N+]([O-])c1cncn1CCN1CCOCC1
inactive: Potency [1] | Potency [2] | outcome [3] | max response [4] -2.63% | outcome [5] | outcome [6] | Potency [7] | outcome [8] | Potency [9] | Potency [10]

CC(C)C(=O)OC(=O)C(C)C
inactive: Potency [1] | Potency [2] | outcome [3] | max response [4] 3.07% | outcome [5] | outcome [6] | Potency [7] | outcome [8] | Potency [9] | Potency [10]

COc1cc(C(=O)NCc2ccc(OCCN(C)C)cc2)cc(OC)c1OC
inactive: Potency [1] | Potency [2] | outcome [3] | max response [4] -23.7% | outcome [5] | outcome [6] | Potency [7] | outcome [8] | Potency [9] | Potency [10]

O=C(O)CNC(=O)c1ccccc1
inactive: Potency [1] | Potency [2] | outcome [3] | max response [4] -1.85% | outcome [5] | outcome [6] | Potency [7] | outcome [8] | Potency [9] | Potency [10]

CCCCCCCCCCCCCCCCCCO
inactive: Potency [1] | Potency [2] | outcome [3] | max response [4] -1.19% | outcome [5] | outcome [6] | Potency [7] | outcome [8] | Potency [9] | Potency [10]

CCCCOC(=O)CCC(C)=O
inactive: Potency [1] | Potency [2] | outcome [3] | max response [4] -4.42% | outcome [5] | outcome [6] | Potency [7] | outcome [8] | Potency [9] | Potency [10]

CC(=O)c1ccccc1[N+](=O)[O-]
inactive: Potency [1] | Potency [2] | outcome [3] | max response [4] 21.1% | outcome [5] | outcome [6] | Potency [7] | outcome [8] | Potency [9] | Potency [10]

C1CCC2(CCCCO2)OC1
inactive: Potency [1] | Potency [2] | outcome [3] | max response [4] -6.53% | outcome [5] | outcome [6] | Potency [7] | outcome [8] | Potency [9] | Potency [10]

C=CN1CCCCCC1=O
inactive: Potency [1] | Potency [2] | outcome [3] | max response [4] 3.47% | outcome [5] | outcome [6] | Potency [7] | outcome [8] | Potency [9] | Potency [10]

CO/N=C(\C(=O)N[C@@H]1C(=O)N2C(C(=O)O)=C(CSc3nc(=O)c(O)nn3C)CS[C@H]12)c1csc(N)n1
inactive: Potency [1] | Potency [2] | outcome [3] | max response [4] 11.9% | outcome [5] | outcome [6] | Potency [7] | outcome [8] | Potency [9] | Potency [10]

CCOc1ccc2nc(S(N)(=O)=O)sc2c1
inactive: Potency [1] | Potency [2] | outcome [3] | max response [4] 6.72% | outcome [5] | outcome [6] | Potency [7] | outcome [8] | Potency [9] | Potency [10]

C=C[Si](OC(C)=O)(OC(C)=O)OC(C)=O
inactive: Potency [1] | Potency [2] | outcome [3] | max response [4] 4.65% | outcome [5] | outcome [6] | Potency [7] | outcome [8] | Potency [9] | Potency [10]

CCN(CC#N)c1cccc(C)c1
inactive: Potency [1] | Potency [2] | outcome [3] | max response [4] 13% | outcome [5] | outcome [6] | Potency [7] | outcome [8] | Potency [9] | Potency [10]

Nc1ccn([C@@H]2O[C@H](CO)[C@@H](O)C2O)c(=O)n1 (stereo not given in full)
inactive: Potency [1] | Potency [2] | outcome [3] | max response [4] 6.25% | outcome [5] | outcome [6] | Potency [7] | outcome [8] | Potency [9] | Potency [10]

Nc1ccn([C@@H]2O[C@H](CO)[C@@H](O)[C@@H]2O)c(=O)n1
inactive: Potency [1] | Potency [2] | outcome [3] | max response [4] 6.05% | outcome [5] | outcome [6] | Potency [7] | outcome [8] | Potency [9] | Potency [10]

Nc1ccncc1N
inactive: Potency [1] | Potency [2] | outcome [3] | max response [4] 13% | outcome [5] | outcome [6] | Potency [7] | outcome [8] | Potency [9] | Potency [10]
